BAZ2B inh: qHTS Assay for Inhibitors of BAZ2B. Bromodomain adjacent to zinc finger domain protein 2B (Homo sapiens), Q9UIF8. AlphaScreen BAZ2B-H3K14Ac peptide displacement. Potency, µM (doses to about 114 µM), actives largely listed as inhibitors. 360,000 compounds, 4.4% hits; also: nearly all actives have a fitted effect of over 60% in size
Target sequence (Q9UIF8 whole entry, looked up, the tested form may be a part): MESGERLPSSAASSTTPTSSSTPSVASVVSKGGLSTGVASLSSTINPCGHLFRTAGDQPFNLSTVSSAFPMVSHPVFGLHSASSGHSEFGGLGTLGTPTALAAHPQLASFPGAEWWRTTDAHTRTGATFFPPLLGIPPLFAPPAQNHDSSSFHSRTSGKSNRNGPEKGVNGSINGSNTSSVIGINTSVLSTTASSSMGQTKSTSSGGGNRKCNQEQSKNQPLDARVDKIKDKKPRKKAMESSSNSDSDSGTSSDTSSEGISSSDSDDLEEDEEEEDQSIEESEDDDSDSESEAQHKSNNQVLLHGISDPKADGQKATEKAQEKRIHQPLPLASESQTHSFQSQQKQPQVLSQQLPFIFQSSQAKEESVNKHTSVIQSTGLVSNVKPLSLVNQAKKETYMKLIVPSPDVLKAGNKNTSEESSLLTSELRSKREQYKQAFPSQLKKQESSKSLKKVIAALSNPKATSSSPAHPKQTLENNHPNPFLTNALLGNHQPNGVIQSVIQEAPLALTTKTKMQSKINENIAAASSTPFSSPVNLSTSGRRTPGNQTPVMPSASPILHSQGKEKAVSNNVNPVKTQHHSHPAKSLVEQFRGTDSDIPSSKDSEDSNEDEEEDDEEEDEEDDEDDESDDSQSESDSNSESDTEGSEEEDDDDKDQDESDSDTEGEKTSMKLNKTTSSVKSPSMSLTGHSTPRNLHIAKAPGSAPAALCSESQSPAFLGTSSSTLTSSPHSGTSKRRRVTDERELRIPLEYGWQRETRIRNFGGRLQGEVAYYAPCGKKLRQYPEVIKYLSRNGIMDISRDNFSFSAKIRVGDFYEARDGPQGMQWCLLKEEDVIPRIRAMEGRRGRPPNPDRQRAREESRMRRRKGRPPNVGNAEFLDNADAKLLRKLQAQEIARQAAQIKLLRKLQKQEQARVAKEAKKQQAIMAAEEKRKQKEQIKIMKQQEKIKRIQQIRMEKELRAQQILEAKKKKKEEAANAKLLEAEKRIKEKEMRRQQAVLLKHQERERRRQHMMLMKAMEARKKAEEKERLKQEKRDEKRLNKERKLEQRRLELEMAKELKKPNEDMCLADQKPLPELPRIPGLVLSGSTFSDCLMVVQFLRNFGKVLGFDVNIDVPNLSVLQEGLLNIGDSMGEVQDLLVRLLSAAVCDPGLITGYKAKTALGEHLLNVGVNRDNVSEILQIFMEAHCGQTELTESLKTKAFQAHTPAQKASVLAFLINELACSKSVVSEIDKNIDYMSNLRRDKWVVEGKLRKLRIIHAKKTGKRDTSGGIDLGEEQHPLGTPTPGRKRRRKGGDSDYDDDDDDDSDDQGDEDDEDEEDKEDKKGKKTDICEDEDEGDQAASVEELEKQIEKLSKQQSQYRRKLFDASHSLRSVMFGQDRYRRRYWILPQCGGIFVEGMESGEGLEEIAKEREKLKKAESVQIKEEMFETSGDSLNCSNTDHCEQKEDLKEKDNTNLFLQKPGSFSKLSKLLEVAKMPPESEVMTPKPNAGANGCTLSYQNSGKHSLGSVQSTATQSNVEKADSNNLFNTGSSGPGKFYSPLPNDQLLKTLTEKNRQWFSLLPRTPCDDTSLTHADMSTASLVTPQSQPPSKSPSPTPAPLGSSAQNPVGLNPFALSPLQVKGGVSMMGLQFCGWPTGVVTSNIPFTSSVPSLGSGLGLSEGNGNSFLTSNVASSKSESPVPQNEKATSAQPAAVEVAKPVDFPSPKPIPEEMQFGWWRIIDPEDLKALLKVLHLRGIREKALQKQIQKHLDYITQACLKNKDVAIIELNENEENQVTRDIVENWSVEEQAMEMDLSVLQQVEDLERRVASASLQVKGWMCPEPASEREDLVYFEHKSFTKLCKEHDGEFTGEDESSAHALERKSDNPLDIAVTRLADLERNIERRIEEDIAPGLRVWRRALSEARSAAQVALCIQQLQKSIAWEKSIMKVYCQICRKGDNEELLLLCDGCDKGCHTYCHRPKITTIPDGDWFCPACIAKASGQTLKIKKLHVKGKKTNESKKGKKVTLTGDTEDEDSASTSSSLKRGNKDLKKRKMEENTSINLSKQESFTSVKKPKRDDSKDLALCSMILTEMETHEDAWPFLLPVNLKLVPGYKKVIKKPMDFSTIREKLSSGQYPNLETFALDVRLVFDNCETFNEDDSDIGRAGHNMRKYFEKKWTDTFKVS
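BAZ2B 50 nM plus b-H3(5-23)K14Ac 50 nM, PBS pH 7.4/0.01% Tween-20, 30 min RT; compound added (max 110 uM), 30 min RT; streptavidin donor/Ni-chelate acceptor beads 10 ug/mL final, 20 min dark; AlphaScreen read.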
PLK1 PBD inh: qHTS for Inhibitors of PLK1-PDB (polo-like kinase 1 - polo-box domain): Primary Screen; Serine/threonine-protein kinase PLK1 (Homo sapiens), P53350; Potency, µM, most hits filed as inhibitors; AID 720504, 2013; Plk1 PBD binding of FITC phosphopeptide, fluorescence polarization; 360,000 compounds, 2.8% hits; also: series mostly up to about 57 µM; nearly all actives have a fitted effect of over 65% in size
G9a block: qHTS Assay for Inhibitors of Histone Lysine Methyltransferase G9a | Potency, µM (doses to about 102 µM), usual class: inhibitors | Histone-lysine N-methyltransferase EHMT2 (Homo sapiens), Q96KQ7 | 350,000 compounds, 8.8% hits | G9a H3K9 monomethylation, AlphaScreen, 2 h | AID 504332, 2011; also: nearly all actives have a fitted effect of over 75% in size
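Readings reflect AlphaScreen signal from monomethyl-H3K9 antibody detection. HMT at 20 nM; substrate b-H3K9 500 nM; cofactor SAM 20 uM; 2 h RT reaction; compounds tested as titrations in qHTS with 15 min preincubation.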
HP1b binding inh: HTS for Inhibitors of HP1-beta Chromodomain Interactions with Methylated Histone Tails | 390,000 compounds, 0.56% hits | AlphaScreen HP1-beta / biotin-H3K9me3 peptide binding | Potency, µM (titrated, usually from 114 µM), hits mostly inhibitors | Chromobox protein homolog 1 (Homo sapiens), P83916; also: nearly all actives have a fitted effect of over 70% in size
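Compound inhibition of the preformed complex between 50 nM HP1-beta and 50 nM biotinylated H3K9me3 peptide was read by AlphaScreen. Buffer was PBS pH 7.4 with 0.01% Tween-20. Incubations ran 30 min at room temperature, with 10 ug/mL donor/acceptor beads.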
PI5P4Ka inh: qHTS for Inhibitors of phosphatidylinositol 5-phosphate 4-kinase (PI5P4K); AID 652105, 2013; Phosphatidylinositol 5-phosphate 4-kinase type-2 alpha (Homo sapiens), P48426; PI5P4Kalpha enzyme, ADP-Glo luminescence, 60 min; hits give low values; max response, %; 330,000 compounds, 1.2% hits; active = max response of -50% or lower; inconclusive = between -30% and -50%; inactive = -30% or higher; also: value at the top dose of about 77 µM
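Compounds were pin-transferred onto PI5P4Kalpha and substrate in HEPES pH 7.4 buffer with EGTA, CHAPS and 5% DMSO. ATP (5 microM final) started the reaction, which ran 60 minutes at room temperature before ADP-Glo detection.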
JMJD2A Tudor inh: qHTS Assay for Inhibitors of JMJD2A-Tudor Domain; Lysine-specific demethylase 4A (Homo sapiens), O75164; AlphaScreen JMJD2A-Tudor / H3K4me3 peptide binding; Potency, µM (titrated, usually from 114 µM), hits mostly inhibitors; 390,000 compounds, 4.4% hits; AID 504339, 2011; also: nearly all actives have a fitted effect of over 50% in size
Large screens that a line does not name were inactive. Only some compounds are listed: those with a hit (about 12% of all), similar ones and a draw of the others. Unless noted, calls follow the shape of the dose curve; as a rule, active = well fitted curve in the direction sought with a large enough effect; inconclusive = small, poorly fitted or top-dose-only effect, or another doubt; inactive = no such curve, though single readings can be large; an effect the other way counts as inactive or inconclusive.

Cc1ccc(S(=O)(=O)NNC(=O)C(=O)NNS(=O)(=O)c2ccc(C)cc2)cc1	JMJD2A Tudor inh 35µM
O=C(CSc1nnnn1C1CCCCC1)Nc1ccccc1N1CCOCC1	G9a block 35µM
Cc1ccc(C)c2[nH]c(=O)c(C(c3nnnn3Cc3ccccc3)N3CCc4ccccc4C3)cc12 (stereo not drawn)	G9a block 3.2µM (no result: PI5P4Ka inh)
CN(C)C(=O)NC1C=CS(=O)(=O)C1 (stereo not drawn)	none
COc1ccc(NC(=O)CCN2CCN(S(=O)(=O)c3ccc(C(C)C)cc3)CC2)cc1	none (no result: PI5P4Ka inh)
COc1ccccc1/C=C/C=N/NC(=O)c1cccs1	none
COc1cccc(C2CC(=O)N(c3ccc(F)cc3)C3=C2C(=O)OC3)c1OC (stereo not drawn)	none (no result: PLK1 PBD inh, PI5P4Ka inh)
CSc1ccc(CNC(=O)CCc2c(C)nn(-c3ccc(N4CCCC4)nn3)c2C)cc1	BAZ2B inh 56µM (no result: PLK1 PBD inh, PI5P4Ka inh)
O=[N+]([O-])c1ccc(O)c(/C=N/Nc2nn[nH]n2)c1	BAZ2B inh 6.31µM, JMJD2A Tudor inh 10µM
CCCCN(C)CCn1c(=S)[nH]c2cc(OCC)c(OCC)cc2c1=O	G9a block 11µM
COc1cc(OC)c(/C=N/n2c(C3CCCCC3)n[nH]c2=S)c(OC)c1	G9a block 1.3µM, JMJD2A Tudor inh 4µM
CC(C)(C)c1nc2cc(Cl)c([N+](=O)[O-])cc2o1	PLK1 PBD inh 27µM, HP1b binding inh inconclusive, JMJD2A Tudor inh inconclusive
CCOc1ccc(NC(=O)CN(C)C(=O)c2ccc(-c3ccc(C(C)=O)cc3)o2)cc1OCC	none
Cc1ccccc1-n1c(-c2csc3ccccc23)n[nH]c1=S	G9a block 2µM, JMJD2A Tudor inh inconclusive
Oc1ccccc1/C=N/Nc1nn[nH]n1	BAZ2B inh 44.7µM, G9a block 39.8µM, JMJD2A Tudor inh 56.2µM
O=c1nc(SCc2c(F)cccc2Cl)nc(-c2ccc(Cl)cc2)[nH]1	PLK1 PBD inh 21µM, G9a block inconclusive
CC[n+]1c(/C=C/c2ccc(OC)c(OC)c2)ccc2ccccc21	BAZ2B inh inconclusive, JMJD2A Tudor inh inconclusive (no result: G9a block)
O=C(O)c1ccc(CSc2nc3ccccc3c(=O)n2-c2ccccc2)cc1	none
CC1CCN(c2ccc(NC(=O)Cc3ccccc3)cc2)CC1	none (no result: G9a block)
O=C(NCC(c1ccco1)N1CCN(c2ccccc2)CC1)c1cccs1 (stereo not drawn)	G9a block inconclusive
Oc1ccccc1C1=NN(c2ccccc2)C(c2ccc(F)cc2)C1 (stereo not drawn)	none
CCOC(=O)C1=C(CS(=O)(=O)c2ccc(C)cc2)NC(=O)NC1c1ccc(C(C)C)cc1 (stereo not drawn)	none (no result: PLK1 PBD inh, PI5P4Ka inh)
CCOC(=O)C1=C(C)N=c2sc(=Cc3ccc(OCC(=O)O)cc3)c(=O)n2C1c1ccc(SC)cc1 (stereo not drawn)	none (no result: BAZ2B inh, G9a block, HP1b binding inh, JMJD2A Tudor inh)
O=C(CSc1ncccn1)NC(=O)NCc1ccco1	none (no result: BAZ2B inh)
CCc1sc(-c2cc3cccc(OC)c3oc2=O)nc1-c1ccccc1	none (no result: BAZ2B inh, PLK1 PBD inh, G9a block, PI5P4Ka inh)
CCN1C[C@@H]2[C@@H]3C(=O)N(C)C(=O)[C@@H]3[C@](CC)(C1=O)N2C(=O)c1ccccc1	none (no result: BAZ2B inh, G9a block)
CC(C)(C)c1nnc(NC(=O)c2cc(-c3ccccc3)nc3ccccc23)s1	PLK1 PBD inh 24µM, G9a block inconclusive
O=C(O)c1ccc(N/N=C/c2ccc(-c3ccc(Cl)cc3Cl)o2)cc1	BAZ2B inh inconclusive, PLK1 PBD inh 24µM, G9a block inconclusive
NC(=O)NC(=O)CC1S/C(=N/N=C2\CSC(=O)N2)NC1=O (stereo not drawn)	BAZ2B inh 3.2µM, G9a block 0.79µM, JMJD2A Tudor inh 8.9µM
O=C(O)c1ccc(N/N=C/c2ccc(-c3cccc(Cl)c3)o2)cc1	BAZ2B inh inconclusive, PLK1 PBD inh inconclusive, G9a block inconclusive
CC(=O)C(Cc1ccccc1)NC(=O)CN1CCc2ccccc2C1 (stereo not drawn)	none
CC(C(=O)NN)n1nnc(N2CCOCC2)n1 (stereo not drawn)	none (no result: G9a block)
Cc1ccc(C2(C)NC(=O)N(CC(=O)Nc3ccccc3N3CCCC3)C2=O)cc1 (stereo not drawn)	BAZ2B inh 50.1µM, G9a block 39.8µM, JMJD2A Tudor inh inconclusive
CC(=O)OCCCn1c(C)[n+](C)c2cc(Cl)c(Cl)cc21	G9a block 31.6µM, JMJD2A Tudor inh 31.6µM
CCN(CC)S(=O)(=O)c1ccc(Cl)c(C(=O)OC2CC(C)OC2=O)c1 (stereo not drawn)	none
Cn1c(N2CCN(C(=O)NCc3ccccc3)CC2)nc2ccccc21	none (no result: BAZ2B inh)
CCCn1c2ccc(F)cc2c2nnc(NN)nc21	G9a block 50µM
COC(=O)C1=C(C(=O)OC)[C@@H]2Nc3ccccc3[C@@]23C[C@@H](C(=O)OC)N(C(=O)NC2CCCCC2)C3=N1	PLK1 PBD inh inconclusive (no result: BAZ2B inh, G9a block)
Cc1cc2ccccn2c1C(C[N+](=O)[O-])c1ccc(N(C)C)cc1 (stereo not drawn)	BAZ2B inh 8.9µM, G9a block 10µM, HP1b binding inh inconclusive, JMJD2A Tudor inh 11µM
COC(=O)c1ccc(NC(=O)c2cc3cc(C)ccc3n2C)cc1	none (no result: PLK1 PBD inh, PI5P4Ka inh)
O=C(Nc1nc2c(s1)CCCC2)c1cc(-c2ccccc2)nc2ccccc12	G9a block 13µM
Cc1noc(C(=O)N2CCN(Cc3ccc4c(c3)OCO4)CC2)c1Cl	G9a block inconclusive
CCNC(=O)C1(C)CCCN(C(=O)c2ccnc(Cl)c2)C1 (stereo not drawn)	none (no result: BAZ2B inh, G9a block, HP1b binding inh, JMJD2A Tudor inh)
Cc1ccc(S(=O)(=O)/N=C2/NC(=O)/C(=C\c3ccco3)S2)cc1	PLK1 PBD inh inconclusive, G9a block 40µM
CN(C)c1ccc(C(=S)N2CCCCCC2)cc1	BAZ2B inh inconclusive, PLK1 PBD inh inconclusive, G9a block 8.9µM, JMJD2A Tudor inh inconclusive (no result: PI5P4Ka inh)
CC(C)(C)n1cn[nH]c1=S	G9a block 25µM
Cc1ccccc1N/N=C/c1c(C)nc2ccccn12	BAZ2B inh inconclusive, G9a block 35.5µM, JMJD2A Tudor inh inconclusive
O=C(Cn1cc(S(=O)(=O)c2ccccc2)c(=O)c2cc(Cl)ccc21)Nc1ccc2c(c1)OCO2	none (no result: PLK1 PBD inh, PI5P4Ka inh)
